Screening data as filed in PubChem BioAssay.
Rows were chosen to be rich in hits. Some 9.8% of all compounds tested hit in one or more screens of this group.
KDM4E inh: blocks human JMJD2E demethylase activity | JMJD2E catalytic domain, FDH-coupled NADH fluorescence (FDH is formaldehyde dehydrogenase) | B2RXH2 | Potency, µM (highest dose often 57.1 µM), for the others: at the top dose activity change, negative = inhibition, usual class: inhibitors | 230,000 compounds, 1.6% hits;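 note: potency is the fitted concentration of half-maximal effect; 0% = wells with enzyme and -100% = buffer wells without enzyme; nearly all actives have a fitted effect of over 50% in size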
ALDH1A1 inh: inhibitors of human aldehyde dehydrogenase 1A1; P00352; Purified ALDH1A1, NADH fluorescence, propionaldehyde substrate; Potency, µM (top dose mostly 75.3 µM), without a hit: at the top dose activity, negative = inhibition, most hits filed as inhibitors; 220,000 compounds, 7.3% hits; AID 1030;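 note: potency is the fitted concentration of half-maximal effect; plate controls were no enzyme wells and a reference inhibitor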
CBFb-RUNX1 inh: blocks binding between human CBF-beta and RUNX1; Q01196+Q13951; AlphaScreen CBFb-His/RUNX1-biotin binding, biochemical; Potency, µM (series often up to 59.8 µM), for inactives: top-dose activity, negative = inhibition, actives largely listed as inhibitors; 230,000 tested, under 10 active; AID 1477; active = well fitted curve in the direction sought with a large enough effect; inconclusive = small, poorly fitted or top-dose-only effect, or another doubt; inactive = no such curve, though single readings can be large; an effect the other way counts as inactive or inconclusive; note: % of control where 0% means no effect
Target sequence (Q01196 whole entry, looked up): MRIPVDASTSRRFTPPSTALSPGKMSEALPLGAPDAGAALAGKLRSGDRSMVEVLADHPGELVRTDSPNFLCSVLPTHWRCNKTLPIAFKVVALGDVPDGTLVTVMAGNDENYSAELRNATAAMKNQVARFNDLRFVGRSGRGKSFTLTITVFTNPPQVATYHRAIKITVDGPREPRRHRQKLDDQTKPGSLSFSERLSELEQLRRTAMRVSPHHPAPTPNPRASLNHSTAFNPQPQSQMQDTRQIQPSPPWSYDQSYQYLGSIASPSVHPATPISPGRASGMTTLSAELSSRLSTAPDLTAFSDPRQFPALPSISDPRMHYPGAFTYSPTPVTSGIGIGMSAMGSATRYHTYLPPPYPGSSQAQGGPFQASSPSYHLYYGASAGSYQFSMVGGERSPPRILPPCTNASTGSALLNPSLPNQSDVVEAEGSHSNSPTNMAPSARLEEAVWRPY
Target sequence (Q13951 whole entry, looked up): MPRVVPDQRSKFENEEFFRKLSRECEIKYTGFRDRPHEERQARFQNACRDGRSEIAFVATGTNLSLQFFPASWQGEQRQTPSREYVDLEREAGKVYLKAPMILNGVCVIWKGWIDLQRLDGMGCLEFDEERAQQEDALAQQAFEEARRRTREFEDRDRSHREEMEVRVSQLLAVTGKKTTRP
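Room-temperature protein-protein interaction test with 30 nM each of His-tagged CBF-beta and biotinylated RUNX1, 15 min with compound, then 90 min with nickel plus streptavidin beads. Signal read in AlphaScreen mode.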
HttQ103 aggreg: inhibitors of mutant huntingtin aggregate formation in PC12 cells. PC12 HttQ103-GFP aggregates, Acumen cytometry, 40 h. Potency, µM (doses to about 46.1 µM), for the others: top-dose activity change, negative = inhibition, actives largely listed as inhibitors. 220,000 compounds, 1.1% hits. AID 1688; active = well fitted curve in the direction sought with a large enough effect; inconclusive = small, poorly fitted or top-dose-only effect, or another doubt; inactive = no such curve, though single readings can be large; an effect the other way counts as inactive or inconclusive; note: potency is the fitted concentration of half-maximal effect; % is set by controls: 0 for no effect and ±100 for the full control effect; nearly all actives have a fitted effect of over 60% in size
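Ecdysone-promoter PC12 model expressing HTT exon 1 Q103 fused to GFP, induced by tebufenozide at 100 nM final. Compounds titrated; aggregates sized 1–25 µm scored on a 488 nm laser cytometer.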
HTT cytoprotect: protects HTT-Q103 PC12 cells, measured by ATP; PC12 HTT-Q103 induced, cytoprotection, ATP luminescence, 40 h; Potency, µM (doses to about 56.4 µM), without a hit: cytoprotection (ATP increase), actives largely listed as activators; 230,000 compounds, 0.14% hits; AID 1471; active = well fitted curve in the direction sought with a large enough effect; inconclusive = small, poorly fitted or top-dose-only effect, or another doubt; inactive = no such curve, though single readings can be large; an effect the other way counts as inactive or inconclusive; note: potency is the fitted concentration of half-maximal effect; % of control where 0% means no effect; nearly all actives have a fitted effect of over 45% in size
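Quantitative HTS on tebufenozide-induced (100 nM) PC12 cells expressing HTTQ103 exon 1–GFP; compounds tested as a concentration series; survival measured via cellular ATP.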
HPGD block: blocks human HPGD enzyme activity; P15428; purified HPGD, NADH fluorescence kinetic, PGE2 substrate; Potency, µM, for inactives: at the highest dose activity change, negative = inhibition, usual class: inhibitors; 150,000 compounds, 4.3% hits; AID 894; note: potency is the fitted concentration of half-maximal effect; % is set by controls: 0 for no effect and ±100 for the full control effect
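20 nM HPGD preincubated 15 min at room temperature with compound in 50 mM Tris-HCl pH 8, 0.01% Tween 20. Started with 1 mM NAD+ and 30 uM prostaglandin E2; NADH fluorescence (360/450 nm) read 5 times over 30-s intervals, last minus first.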
Starred values were filed as active, the others as inactive; ? = inconclusive; nt = no result given; ! = not confirmed by another sample; [ ] = dose if it differs, or a comment. Unless noted, calls come from the whole dose curve; as a rule, active = well fitted inhibition curve with a large enough effect (not every such curve was filed as active); inconclusive = small, poorly fitted or top-dose-only effect, or another doubt; inactive = no such curve, though single readings can be large or run the other way.

SMILES	KDM4E inh	ALDH1A1 inh	CBFb-RUNX1 inh	HttQ103 aggreg	HTT cytoprotect	HPGD block
CNc1ncnc2c1ncn2[C@@H]1O[C@@H](CO)[C@H](O)[C@@H]1O	nt	nt	nt	nt	12%[1.9 µM]	nt
CC(CCc1ccccc1)NC(=O)C(Cc1ccccc1)NS(=O)(=O)c1cccs1 (stereo not drawn)	-2%	?	9%	-21%	-3%	-8%
Cc1ccc(C(=O)OC(C(=O)Nc2ccc(Cl)cc2C(F)(F)F)c2ccccc2)cc1 (stereo not drawn)	12%	-5%	3%	-13%	9%[10 µM]	-12%
CC(=O)Oc1cccc(N2C(=O)c3ccc(C(=O)Nc4cccnc4)cc3C2=O)c1	-4%	18µM*	-1%	3%	-27%	nt
O=C1c2ccccc2CC1Sc1nnc(-c2ccncc2)o1 (stereo not drawn)	-4%	1µM*	-4%	-10%	29%	?
COc1cc(CNn2c(C)n[nH]c2=S)cc(Br)c1OCc1ccc(F)cc1	5%	28µM*	-2%	-11%	nt	16µM*
CCCCC1(C)OC(=O)C(=Cc2ccc(-c3ccc(Cl)c(C(=O)O)c3)o2)C(=O)O1 (stereo not drawn)	?	nt	?	-6%[9.22 µM]	8%[10 µM]	nt
CCOC(=O)c1c(/N=C/c2cc([N+](=O)[O-])ccc2O)sc(C)c1C	-2%	20µM*	5%	?	8%[10 µM]	-11%
CC1=C(C#N)C2(O)C(=O)c3ccccc3C2(O)N1 (stereo not drawn)	8%	?	-10%	-13%	-26%	nt
O=C(c1ccccc1)N1CCN(C2c3cccc4cccc(c34)C2NS(=O)(=O)c2ccccc2)CC1 (stereo not drawn)	-18%	11µM*	-6%	?	-44%	-11%
Cc1csc(NC(=O)c2cc3c(s2)-c2ccccc2OC3)n1	1%	?	-5%	3%	-20%	?
CC(C)N1C(=S)N(Cc2ccco2)C(=O)C1CC(=O)Nc1ccccc1 (stereo not drawn)	2%	?	4%	16%	18%	nt
O=C(CSc1nc2ccccc2o1)N/N=C/c1ccc(C(=O)O)cc1	0%	nt	1%	-14%[9.22 µM]	0%[10 µM]	nt
O=C(COC(=O)Cc1ccccc1F)Nc1ccc(F)cc1F	-2%	?	14%	20%	-8%	nt
O=C(Nc1ccccc1)N1CCCC2(CCN(C(=O)c3ccco3)CC2)C1	nt	20µM*	nt	nt	3%	1%
C/C(=N\NS(=O)(=O)c1ccc([N+](=O)[O-])cc1)c1ccc(NC(=O)c2ccco2)cc1	-20%	25µM*	6%	7%	-85%	nt
CCCCn1c(CCn2nc(C)c(Br)c2C)n[nH]c1=S	-10%	-10%	-5%	9%	12%	22µM*
CCOC(=O)c1[nH]c2c(c1-c1ccc(OC)cc1)C(=O)CC(c1ccc(OC)c(OC)c1)C2 (stereo not drawn)	?	28µM*	-3%[2.36 µM]	-10%	nt	-14%
CCOc1ccc(NC(=S)N(CCN2CCOCC2)Cc2ccc3c(c2)CCCN3CC)cc1	?	13µM*	?	3%	-9%	nt
Cc1ccc(C)c(Sc2ccc(NC(=O)CCl)cc2)c1	0%	0.89µM*	-3%	-3%	2%[10 µM]	-11%
CCOC(=O)CC1C(=O)NCCN1c1nc2ccc(C)cn2c(=O)c1/C=C1\SC(=S)N(C(C)CC)C1=O (stereo not drawn)	3%	1.4µM*	16%	-22%[9.22 µM]	-10%[10 µM]	nt
Cc1cc(-c2ccc(N=Nc3cc(S(=O)(=O)O)c4ccccc4c3N)c(C)c2)ccc1N=Nc1cc(S(=O)(=O)O)c2ccccc2c1N	nt	?	nt	nt	-80%	?
Cc1nn2c(CN(C(=O)CN3CCOCC3)c3ccccc3)nnc2c2ccccc12	6%	18µM*	-2%	0%	5%[10 µM]	-3%
Cn1cc(/C=N/Nc2ccccc2)c2ccccc21	?	8.9µM*	3%	-1%	-47%	nt
COC(=O)[C@H](C)[C@@H]1C[C@@]1(C)[C@@H](NC(=O)OCc1ccccc1)c1ccccc1	-5%	-5%	8%[2.36 µM]	-11%	15%	-4%
SMILES	KDM4E inh	ALDH1A1 inh	CBFb-RUNX1 inh	HttQ103 aggreg	HTT cytoprotect	HPGD block
COc1cc(/C=C2\C(=O)NN(c3ccccc3)C2=O)cc([N+](=O)[O-])c1O	-15%	?	-23%	5%	-22%	nt
O=C(O)CN1CCCCC1	-4%	-4%	-8%	-19%[9.22 µM]	-9%[10 µM]	nt
CC1(C)CC(=O)C=C(C(=O)N2CCCC(C(=O)c3cccc(Cl)c3)C2)O1 (stereo not drawn)	1%	?	0%	13%[9.22 µM]	13%[10 µM]	nt
Cn1ccnc1SCC(=O)Nc1cccc2ccccc12	-2%	0%	-7%	27%	-3%	25µM*
CCn1c(SCC(=O)Nc2ccccc2C)nc2nc3c(cc2c1=O)COC(C)(C)C3	2%	14µM*	0%	-18%[9.22 µM]	-7%[10 µM]	nt
O=c1oc2c(O)c(O)cc3c(=O)oc4c(O)c(O)cc1c4c23	2.5µM*	-7%	nt	-20%	29%[1.9 µM]	0.89µM*
Cc1ccc(S(=O)(=O)N(C)C)cc1NC(=O)c1cc(C(C)(C)C)nn1Cc1ccccc1	-5%	4.5µM*	2%	8%[9.22 µM]	-19%[10 µM]	nt
Cc1nc(C)c(C(=O)O)s1	12%	nt	8%	-13%[9.22 µM]	-4%[10 µM]	nt
COc1ccc(NC2CCN(C3CC(=O)N(c4ccc(F)c(Cl)c4)C3=O)CC2)cc1 (stereo not drawn)	-3%	1.1µM*	-6%	11%	1%	?
CCC(CC)C(=O)NC12CC3CC(CC(C3)C1)C2	5%	9%	5%	-19%	20%	3%
O=C(CCN1C(=O)c2ccccc2S1(=O)=O)Nc1ccc2c(c1)OCCO2	-1%	6.3µM*	-2%	7%	9%	-16%
Cn1c(=O)c(Sc2ccccc2)c(O)c2ccccc21	?	25µM*	1%	-14%[9.22 µM]	6%[10 µM]	nt
CC(C)(O)C#Cc1ccc(C(=O)N2CCN(c3ccc([N+](=O)[O-])cc3)CC2)cc1	-1%	20µM*	-17%	?	-49%	nt
O=C(NNC(=S)Nc1ccccc1)c1cccc(Br)c1	4%	20µM*	3%	-2%[9.22 µM]	5%	-7%
O=[N+]([O-])c1cc(F)c2cccnc2c1O	87%	18µM*	-27%	-19%[9.22 µM]	-64%[10 µM]	nt
COc1ccccc1CNC(=O)C1CCC1	5%	-5%	1%	12%	5%[10 µM]	14µM*
COCC(C)n1c(SCC(=O)NC(=O)Nc2ccc3c(c2)OCCO3)nc2ccccc2c1=O (stereo not drawn)	1%	-3%	-4%	22%	14%[10 µM]	-2%
Cc1ccc(NC(=O)CCSCCC(=O)Nc2ccc(C)c(C)c2)cc1C	-1%	18µM*	3%	-25%	-7%	-24%
CN(C)c1ccc(/C=N\NC(=O)CC#N)cc1	?	?	-3%	0%	-61%	nt
